# Test results taken from the supplement of paper PMC6555819.
# What was measured:
# Assay in all cases: PBM binding z-score (relative to random genomic background probes); higher = stronger binding; sequences stand for … in GC…GCGATTGACAGCGTAGAATGAAGG
# [1] = system: FXR:RXRa (NR concentration 270 nM, RXRa partner concentration 90 nM)
# Method in brief: (§1)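 Each nuclear receptor dimer, without ligand, was incubated for 1 h on custom Agilent 4×180K protein-binding microarrays. Binding was detected with antibodies against each partner (one per run), and scanned fluorescence was regression-normalized. The binding z-scores are referenced to random human genomic background probes.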
# [2] = system: LXRa:RXRa (NR concentration 270 nM, RXRa partner concentration 90 nM)
# Method in brief: as §1
# [3] = system: LXRa homodimer (NR concentration 270 nM)
# Method in brief: as §1
# [4] = system: LXRb:RXRa (NR concentration 270 nM, RXRa partner concentration 90 nM)
# Method in brief: as §1
# [5] = system: LXRb homodimer (NR concentration 270 nM)
# Method in brief: as §1
# [6] = system: PPARa:RXRa (NR concentration 270 nM, RXRa partner concentration 90 nM)
# Method in brief: as §1
# [7] = system: PPARg:RXRa (NR concentration 180 nM, RXRa partner concentration 90 nM)
# Method in brief: as §1
# [8] = system: PPARg:RXRa 270nM:90nM, anti-RXR (NR concentration 270 nM, RXRa partner concentration 90 nM)
# Method in brief: as §1
# [9] = system: PPARg:RXRa 30nM:10nM, anti-RXR (NR concentration 30 nM, RXRa partner concentration 10 nM)
# Method in brief: as §1
# [10] = system: PPARg:RXRa 90nM:30nM, anti-RXR (NR concentration 90 nM, RXRa partner concentration 30 nM)
# Method in brief: as §1
# [11] = system: PPARg:RXRa DBDmut IVT, anti-RXR (DBD mutation: RXRa K156A/R161A, NR concentration 270 nM, RXRa partner concentration 90 nM)
# Method in brief: as §1
# [12] = system: PPARg:RXRa IVT, anti-PPARg (NR concentration 270 nM, RXRa partner concentration 90 nM)
# Method in brief: as §1
# [13] = system: PPARg DBDmut:RXRa IVT, anti-PPARg (DBD mutation: PPARg1 K132A/R137A, NR concentration 270 nM, RXRa partner concentration 90 nM)
# Method in brief: as §1
# [14] = system: PPARg DBDmut IVT, anti-PPARg (DBD mutation: PPARg1 K132A/R137A, NR concentration 270 nM)
# Method in brief: as §1
# [15] = system: PPARg homodimer (NR concentration 180 nM)
# Method in brief: as §1
# [16] = system: PXR:RXRa (NR concentration 270 nM, RXRa partner concentration 90 nM)
# Method in brief: as §1
# [17] = system: PXR homodimer (NR concentration 270 nM)
# Method in brief: as §1
# [18] = system: RARa:RXR (NR concentration 270 nM, RXRa partner concentration 90 nM)
# Method in brief: as §1
# [19] = system: RARa homodimer (NR concentration 270 nM)
# Method in brief: as §1
# [20] = system: RARb:RXRa (NR concentration 270 nM, RXRa partner concentration 90 nM)
# Method in brief: as §1
Sequence,PBM binding z-score [1],PBM binding z-score [2],PBM binding z-score [3],PBM binding z-score [4],PBM binding z-score [5],PBM binding z-score [6],PBM binding z-score [7],PBM binding z-score [8],PBM binding z-score [9],PBM binding z-score [10],PBM binding z-score [11],PBM binding z-score [12],PBM binding z-score [13],PBM binding z-score [14],PBM binding z-score [15],PBM binding z-score [16],PBM binding z-score [17],PBM binding z-score [18],PBM binding z-score [19],PBM binding z-score [20]
CAGCCAAGGTCAGGGCCAGTATAGGAGGAACGTT,5.13,3.08,-0.277,2.25,-0.506,4.22,2.73,2.77,0.584,1.61,1.56,2.1,-0.336,-0.871,2.33,2.13,0.199,3.09,0.299,4.73
GCATATAAGTAATACAAGGTGAAAGTCCGATTGT,0.578,0.301,0.499,0.331,-0.122,0.85,0.911,0.715,0.283,0.301,0.462,0.546,0.743,0.728,0.405,0.436,0.309,1.13,0.698,0.452
CCTATTTGGTCAAGGTCACACACGCTATAGGTAC,4.34,4.04,2.64,4.09,1.47,4.33,3.07,3.58,1.55,2.5,2.33,3.67,1.27,1.25,3.05,4.1,2.06,4.39,2.51,4.3
CAAACTAGGTCCCGAAAGGTCAAAGTCGAATGAC,5.02,5.71,5.76,5.44,1.82,5.54,4.62,5.24,2.11,4.36,4.2,4.78,0.419,0.865,3.35,5.58,1.52,6.01,1.91,4.74
CCTACTGGGCCACGCAAGGTCATTGATTCAGTGA,2.92,3.83,2.79,2.39,-0.438,3.32,2.94,3.26,1.18,2.34,5.58,5.36,0.0336,0.776,2.02,4.51,1.84,3.48,0.546,2.81
AGAACGTGGGCAATGAGTTGATAGCACGGGTGGC,-0.669,-0.786,-0.475,-1.07,-0.973,-0.601,0.723,-0.543,-0.342,-0.679,-0.374,-0.0857,-0.361,-0.494,-0.516,-0.399,-0.204,-0.5,-0.521,-0.261
CGTCCAAGGTCAATGCTAGGTCTGTGAAAGCATT,6.34,4.7,0.321,3.41,0.865,5.01,3.28,3.99,0.804,2.73,3.09,3.37,0.249,0.0297,2.17,3.74,0.712,3.88,0.767,5
CCAGACAGGTGAATGGTAACTCAGTCTGGTACGC,-0.448,-0.493,-0.271,-0.246,-0.723,0.129,0.419,0.128,-0.647,-0.216,0.897,0.735,-0.452,-0.717,0.288,-0.4,-0.302,-0.379,-0.0506,0.381
CGTCAAAGTTCAAGGTGACGTAACAGAAAGCAGC,6.62,5.96,2.8,3.49,0.846,4.92,4.71,5.65,2.12,4.45,0.983,2.9,0.379,0.562,2.88,4.44,2.3,3.88,1.52,5.21
ATCTCTAGGTAACAAGTTCAGTGGAAGAGAGGAC,0.589,0.744,0.58,0.666,0.823,1.47,1.7,1.79,0.967,1.71,3.2,3.02,0.956,1.34,1.43,1.66,1.48,1.15,1.39,1.8
ATATATAGGTTATCGGGTCATTCAGTTTGCGCAT,3.94,3.78,2.66,3.46,2.07,5.17,7.65,6.52,4.09,6.01,7.55,7.39,3.48,3.64,4.29,3.91,8.17,4.26,3.1,2.96
GATACAGGGTCAGCTCGAGGCCAGAGTATGGAAA,4.59,2.87,-0.199,2.4,-0.786,4.56,3.36,3.21,0.631,2.06,1.36,2.36,-0.23,-0.691,1.54,3.47,-0.0374,3.66,-0.0976,4.12
CCTTACGGGTCCAGGTTATAGCACGGGTGGTACG,-0.118,-0.304,-0.277,-0.566,-1.29,-0.292,0.168,-0.847,-0.404,-0.604,-1.08,-0.342,-0.7,-1.74,-0.0235,-0.402,-0.186,-0.536,0.162,0.245
TCTTGTAGATCAGCACGTTAAGAAAGCTGGCCAA,0.121,0.0301,-0.232,-0.0159,-0.411,0.18,-0.291,0.766,2.47,1.43,1.32,-0.181,-0.456,-0.271,-0.311,0.0608,0.0555,0.441,0.0158,-0.204
